Many of the other results were omitted from the sample, so hits are more common in it than they were.
NOMO-1 viab: STK33 inhibitor candidate reducing NOMO-1 cell viability; NOMO-1 AML viability, CellTiter-Glo luminescence, 72 h; inhibition, % (concentration not given with the values); hit rate 7.5% among 37,000; in the data active = inhibition above about 80%; inconclusive = no clear call, values can overlap the other calls
PD-1 reversal: reversal of PD-1 mediated T-cell inhibition. primary human CD4 T cells, PD-L1 beads, CellTiter-Glo 96 h. activation, % (test concentration not listed). 29,000 tested, under 10 active. AID 2316; call rule not given here
STK33 inh: blocks human STK33 kinase activity. inhibition, % at 12.5 µM. hit rate 0.44% among 27,000. AID 2322. ADP-Glo luminescence, MBP substrate. Q9BYT3; in the data active = inhibition above about 20%; inconclusive = no clear call, values can overlap the other calls
Target sequence (Q9BYT3 whole entry, looked up): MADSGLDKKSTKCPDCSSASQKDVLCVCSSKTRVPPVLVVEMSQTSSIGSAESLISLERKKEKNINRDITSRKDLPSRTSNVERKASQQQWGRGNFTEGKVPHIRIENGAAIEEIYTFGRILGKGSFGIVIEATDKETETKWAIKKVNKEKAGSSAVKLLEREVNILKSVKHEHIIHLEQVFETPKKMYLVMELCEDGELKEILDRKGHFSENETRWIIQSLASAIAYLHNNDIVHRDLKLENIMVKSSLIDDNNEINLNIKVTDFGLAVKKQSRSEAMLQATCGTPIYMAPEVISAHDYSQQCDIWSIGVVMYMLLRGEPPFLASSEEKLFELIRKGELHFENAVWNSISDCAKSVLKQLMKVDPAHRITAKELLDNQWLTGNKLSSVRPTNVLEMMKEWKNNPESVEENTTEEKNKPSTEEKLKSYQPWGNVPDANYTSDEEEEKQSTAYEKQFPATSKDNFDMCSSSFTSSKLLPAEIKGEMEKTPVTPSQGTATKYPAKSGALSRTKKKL
Numbers stand for hits; - = inactive; ? = inconclusive; . = no result shown.

SMILES | NOMO-1 viab | PD-1 reversal | STK33 inh
C[C@H](CO)N1C[C@H](C)[C@H](CN(C)Cc2ccc(C(=O)O)cc2)Oc2ccc(NC(=O)CCN3CCOCC3)cc2C1=O | - | - | -
O=c1cc(-c2ccccc2)nc2nc(NCc3cccc([N+](=O)[O-])c3)[nH]n12 | - | - | -
Cc1ccc(NC(=O)c2ccc3c(=O)n(Cc4ccco4)c(=S)[nH]c3c2)cc1Cl | 121 | - | -
COc1ccc(S(=O)(=O)N(C)C[C@@H]2Oc3c(NC(=O)c4nc5ccccc5s4)cccc3C(=O)N([C@H](C)CO)C[C@@H]2C)cc1 | 117 | - | .
C[C@@H]1CN([C@H](C)CO)C(=O)c2cc(N(C)C)ccc2O[C@@H]1CN(C)C(=O)Nc1ccc(F)cc1 | - | - | .
COc1cccc(OCC(=O)Nc2ccc(-c3nc4ccccc4[nH]3)cc2)c1 | - | - | -
COc1ccc(NC(=O)Nc2ccc3c(c2)C(=O)N([C@@H](C)CO)C[C@H](C)[C@@H](CN(C)Cc2ccc(Cl)c(Cl)c2)O3)cc1 | - | - | .
Cc1ccc(S(=O)(=O)Nc2ccc3c(c2)CC(=O)N([C@@H](C)CO)C[C@H](C)[C@@H](CN(C)Cc2ccc(Cl)c(Cl)c2)O3)cc1 | 128 | - | -
C[C@@H]1CN([C@H](C)CO)C(=O)CCCn2nncc2CO[C@@H]1CN(C)Cc1cccc(O)c1 | . | . | -
CC(C)(C)c1ccc(-c2cc3ccccn3c2)cc1 | 104 | - | .
C[C@H]1CN([C@@H](C)CO)C(=O)c2cc(NC(=O)Nc3ccc4c(c3)OCO4)ccc2O[C@H]1CN(C)Cc1ccncc1 | 95 | - | -
C[C@H]1CN([C@@H](C)CO)C(=O)c2cccc(NS(=O)(=O)c3ccc(Cl)cc3)c2O[C@@H]1CN(C)S(=O)(=O)c1cccs1 | - | - | .
CC(C)=CCc1c(O)c(CC=C(C)C)c2c(c1O)C(=O)CC(c1ccccc1)O2 (stereo not given) | - | - | -
COc1ccc(NC(=O)N(C)C[C@H]2Oc3ccc(NS(C)(=O)=O)cc3C(=O)N([C@@H](C)CO)C[C@H]2C)cc1 | - | - | .
Cc1ccc(S(=O)(=O)c2c(C)nn(C(C)(C)C)c2OC(=O)c2ccccc2C(F)(F)F)cc1 | - | - | -
C[C@@H]1CN([C@@H](C)CO)C(=O)c2cccc(NC(=O)c3nc4ccccc4s3)c2O[C@@H]1CN(C)Cc1ccc2c(c1)OCO2 | 90 | - | .
O=C(Nc1ccc(S(=O)(=O)Nc2ncccn2)cc1)c1ccc2c(c1)OCCO2 | - | . | -
NC[C@@H]1O[C@H](c2ccccc2)Cc2c1ccc(O)c2O | 112 | . | -
C[C@H](CO)N1C[C@H](C)[C@@H](CN(C)S(=O)(=O)c2ccc(Cl)cc2)Oc2c(NC(=O)CCCCCC(=O)Nc3ccccc3N)cccc2C1=O | 88 | - | .
CC1C(=O)C(=O)[C@@H]2O[C@@H]2C1=O (stereo not given in full) | 96 | - | -
COc1cc2c(cc1OC)CN(C(=O)[C@@H]1[C@H]3C(=O)O[C@H](c4ccccc4)[C@H](c4ccccc4)N3[C@H](c3ccccc3OCCO)[C@@]13C(=O)Nc1ccc(C#CC4(O)CCCCCC4)cc13)CC2 | . | . | -
C[C@H]1CN([C@@H](C)CO)C(=O)c2cccc(NS(=O)(=O)c3ccc(F)cc3)c2O[C@@H]1CN(C)C(=O)Nc1ccccc1 | - | - | .
C[C@@H]1CN([C@H](C)CO)C(=O)Cc2cc(NC(=O)Cc3cn(C)c4ccccc34)ccc2O[C@H]1CN(C)Cc1ccc(-c2ccccc2)cc1 | ? | - | .
Cc1ccc(S(=O)(=O)Nc2ccc3c(c2)CC(=O)N([C@H](C)CO)C[C@@H](C)[C@H](CN(C)C(=O)NC2CCCCC2)O3)cc1 | - | - | -
CC(C)=CCc1c(O)cc(O)c2c(=O)cc(-c3ccc(O)cc3)oc12 | 94 | - | ?
SMILES | NOMO-1 viab | PD-1 reversal | STK33 inh
C[C@H](CO)N1C[C@H](C)[C@H](CN(C)CC2CCCCC2)Oc2ccc(NC(=O)Nc3ccc(C(F)(F)F)cc3)cc2C1=O | 116 | - | .
COC(=O)c1sc2ncn(CC(=O)Nc3ccccc3OC)c(=O)c2c1C | - | - | -
C[C@H]1CN([C@@H](C)CO)C(=O)c2cccc(NC(=O)C3CCCCC3)c2O[C@H]1CN(C)Cc1ccc(-c2ccccc2)cc1 | 87 | - | .
O=C(Cc1ccccc1)Nc1cccc(C(=O)OCC(=O)c2ccc(Cl)cc2)c1 | - | - | -
C[C@@H]1CN([C@@H](C)CO)C(=O)Cc2cc(NC(=O)Cc3cn(C)c4ccccc34)ccc2O[C@@H]1CN(C)S(=O)(=O)c1ccc(Cl)cc1 | - | - | -
CC(C)NC(=O)Nc1ccc2c(c1)C(=O)N([C@@H](C)CO)C[C@@H](C)[C@@H](CN(C)Cc1ccc(-c3ccccc3)cc1)O2 | - | - | -
C[C@H]1CN([C@@H](C)CO)C(=O)c2cc(NC(=O)Nc3ccccc3)ccc2O[C@H]1CN(C)Cc1ccc(C(=O)Nc2ccccc2N)cc1 | ? | - | .
COC(=O)[C@@H]1[C@H]2C[C@H]3c4[nH]c5ccccc5c4CCN3C[C@@H]2CC[C@@H]1O | - | - | -
C[C@H](CO)N1C[C@H](C)[C@H](CN(C)S(=O)(=O)c2ccc(F)cc2)Oc2ccc(NC(=O)CCC(F)(F)F)cc2CC1=O | 126 | - | -
Cc1nc2ccccc2nc1CSc1nc2ccccc2s1 | - | - | -
C=CCNC1=C2C[C@@H](C)C[C@H](OC)[C@H](O)[C@@H](C)/C=C(\C)[C@H](OC(N)=O)[C@@H](OC)C=C/C=C(/C)C(=O)NC(=CC1=O)C2=O | 119 | . | -
Cn1c(SCC(=O)Nc2cccc(C(=O)O)c2)nnc1-c1ccccc1 | - | - | -
C[C@H](CO)N1C[C@H](C)[C@H](CN(C)C(=O)Nc2ccc3c(c2)OCO3)Oc2ccc(NC(=O)Cc3cn(C)c4ccccc34)cc2CC1=O | - | - | -
O=C(CSc1nc2ccccc2o1)Nc1ccc(I)cc1 | - | . | -
C=C1C(=O)O[C@H]2CC(C)C3CC[C@@]4(C)O[C@@]34CC12 (stereo not given in full) | . | . | -
COc1cc2ncnc(Nc3ccc(Cl)cc3F)c2cc1OC | ? | - | 26
C[C@@H]1CN([C@@H](C)CO)C(=O)c2cccc(NC(=O)C3CCCCC3)c2O[C@H]1CN(C)CC1CCCCC1 | 95 | . | .
CCc1ccc(NC(=O)CSc2nnc(-c3ccc(Br)cc3)o2)cc1 | - | - | -
Cc1ccc(S(=O)(=O)Nc2ccc3c(c2)CC(=O)N([C@H](C)CO)C[C@H](C)[C@H](CN(C)Cc2ccc4c(c2)OCO4)O3)cc1 | - | - | -
COC(=O)c1c(C)oc2cc(Br)c(OCC(=O)c3ccc(F)cc3)cc12 | - | - | -

High-throughput results: PubChem BioAssay, Broad Institute
